Source: PubChem BioAssay (NCI)
The panel holds about 79,000 compounds, 15% with a hit somewhere; the sample as a whole holds those more often. Active and inactive are the calls of the source. Cut-off read from the data, not from the text of the source: active = growth inhibition above about 70%; inactive = the rest. Residues, ends and D or L forms follow the SMILES beside them. *: point of attachment. CH2Cl = ClC*

Columns and labels:
[1] = NCI Yeast Anticancer Drug Screen. Data for the rad52 strain (AID 147);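 note: 0% = growth of vehicle-treated control cultures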; settings: S. cerevisiae rad52 mutant growth inhibition, stronger effect = higher value
Summary of the method: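 Screen used a yeast mutant impaired in DNA repair. After compound exposure, growth was measured. Values reflect inhibition compared with vehicle-treated cells.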

[2] = NCI Yeast Anticancer Drug Screen. Data for the wt1 strain (AID 149);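 note: 0% = growth of vehicle-treated wt1 cultures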; settings: S. cerevisiae wt1 strain (SPY 50644) growth inhibition, stronger effect = higher value
Summary of the method: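 Growth inhibition read against vehicle controls after compound exposure of the wt1 yeast strain.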

[3] = NCI Yeast Anticancer Drug Screen. Data for the rad50EPP+ strain (AID 151);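 note: 0% = growth of vehicle-treated control cultures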; settings: S. cerevisiae rad50 mutant strain, stronger effect = higher value
Summary of the method: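 Exposing the rad50EPP+ strain to each compound, growth was compared with vehicle-only cultures to give inhibition.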

[4] = NCI Yeast Anticancer Drug Screen. Data for the mgt1 strain (AID 153); settings: S. cerevisiae mgt1 mutant growth inhibition, stronger effect = higher value
Summary of the method: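 Genetically defined yeast (mgt1) treated with compound; inhibition of growth expressed against vehicle-treated controls.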

[5] = NCI Yeast Anticancer Drug Screen. Data for the rad50 strain (AID 155);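 note: 0% = growth of vehicle-only cultures of the same strain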; settings: S. cerevisiae rad50 strain growth inhibition, stronger effect = higher value
Summary of the method: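 Readout: growth inhibition relative to vehicle-treated cultures. Compound exposure was carried out in a genetically defined yeast strain deficient in DNA damage repair.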

[6] = NCI Yeast Anticancer Drug Screen. Data for the mec2-1 strain (AID 157); settings: S. cerevisiae mec2-1 strain, stronger effect = higher value
Summary of the method: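 Readout is yeast growth inhibition, normalised to vehicle-treated controls, in the mec2-1 strain exposed to compound.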

[7] = NCI Yeast Anticancer Drug Screen. Data for the rad14 strain (AID 159);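 note: 0% = growth of vehicle-treated control cultures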; settings: S. cerevisiae rad14 strain growth inhibition, stronger effect = higher value
Summary of the method: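 Growth inhibition vs vehicle controls; genetically altered yeast strain (DNA damage repair defect) treated with test compounds.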

[8] = NCI Yeast Anticancer Drug Screen. Data for the sgs1 mgt1 strain (AID 161);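 note: 0% = growth of cultures given vehicle only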; settings: S. cerevisiae sgs1 mgt1 strain, at 50.0 µM, stronger effect = higher value
Summary of the method: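 This yeast growth screen uses a strain with defined DNA-repair lesions; compound-treated growth is compared with vehicle-treated growth.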

[9] = NCI Yeast Anticancer Drug Screen. Data for the CLN2oe strain (AID 163);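 note: 0% = growth of vehicle-only control cultures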; settings: S. cerevisiae CLN2oe strain, stronger effect = higher value
Summary of the method: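 Values reflect how much compound exposure reduced yeast growth, referenced to vehicle-exposed cells. Assay organism is a strain with a defined genetic change affecting cell-cycle control.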

[10] = NCI Yeast Anticancer Drug Screen. Data for the cln2 rad14 strain (AID 165);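 note: 0% = growth equal to vehicle treated cultures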; settings: S. cerevisiae cln2 rad14 strain, at 50.0 µM, stronger effect = higher value
Summary of the method: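 Relative to vehicle controls, growth inhibition of compound-treated cln2 rad14 yeast was recorded.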

[11] = NCI Yeast Anticancer Drug Screen. Data for the bub3 strain (AID 167); settings: S. cerevisiae bub3 mutant strain, stronger effect = higher value
Summary of the method: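 Readout: yeast growth inhibition, expressed relative to vehicle-only wells. The test organism is a mutant strain from a panel with lesions in DNA repair or checkpoint genes.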

[12] = NCI Yeast Anticancer Drug Screen. Data for the wt2 strain (AID 169);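 note: 0% = growth of vehicle-treated yeast cultures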; settings: S. cerevisiae wt2 strain growth inhibition, stronger effect = higher value
Summary of the method: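 Values express reduction in yeast growth under compound treatment, referenced to vehicle-treated cells.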

[13] = NCI Yeast Anticancer Drug Screen. Data for the mlh1 strain (AID 171);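 note: 0% = growth of vehicle-treated control cultures of the same strain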; settings: S. cerevisiae mlh1 strain growth inhibition, stronger effect = higher value
Summary of the method: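 Steps: expose the defined-mutant yeast strain to compound; expose a parallel culture to vehicle; measure growth; express compound effect as inhibition relative to the vehicle culture.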

[14] = NCI Yeast Anticancer Drug Screen. Data for the sgs1 strain (AID 173);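 note: 0% = growth of vehicle-only control cultures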; settings: S. cerevisiae sgs1 mutant, stronger effect = higher value
Summary of the method: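 Treat defined-mutant yeast with compound; measure growth; calculate inhibition relative to vehicle-treated cells.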

[15] = NCI Yeast Anticancer Drug Screen. Data for the mlh1 rad18 strain (AID 175); settings: S. cerevisiae mlh1 rad18 strain growth inhibition; at 50.0 µM; stronger effect = higher value
Summary of the method: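 Test agents were incubated with a yeast strain of defined genotype (DNA damage repair defect). Inhibition of growth was derived by comparison with vehicle-exposed cultures.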

[16] = NCI Yeast Anticancer Drug Screen. Data for the rad18 strain (AID 177); settings: S. cerevisiae rad18 mutant growth inhibition, stronger effect = higher value
Summary of the method: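 A genetically defined yeast mutant impaired in DNA damage repair was treated with test compounds, then its growth was measured against cultures receiving vehicle alone.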

Measured: growth inhibition

CC(=O)NC(CC(C)C)C(=O)NC(Cc1ccccc1)C(=O)CCl (stereo not drawn) (Ac-Leu-Phe-CH2Cl; configuration not given here)
active: [1]; at 100.0 µM 74% | [4]; at 100.0 µM 83% | [5]; at 100.0 µM 77% | [6]; at 100.0 µM 85% | [11]; at 100.0 µM 84% | [12]; at 100.0 µM 71% | [13]; at 100.0 µM 77% | [14]; at 100.0 µM 75% | [16]; at 100.0 µM 72%
inactive: [1]; at 1.2 µM -3% | [1]; at 3.7 µM 1% | [1]; at 11.0 µM 9% | [1]; at 33.0 µM 27% | [2]; at 1.2 µM -2% | [2]; at 3.7 µM -5% | [2]; at 11.0 µM -5% | [2]; at 33.0 µM -4% | [2]; at 100.0 µM 37% | [3]; at 1.2 µM -3% | [3]; at 3.7 µM -4% | [3]; at 11.0 µM -1% | [3]; at 33.0 µM 9% | [3]; at 100.0 µM 52% | [4]; at 1.2 µM -5% | [4]; at 3.7 µM -5% | [4]; at 11.0 µM -6% | [4]; at 33.0 µM -2% | [5]; at 1.2 µM -3% | [5]; at 3.7 µM 1% | [5]; at 11.0 µM 6% | [5]; at 33.0 µM 25% | [5]; at 50.0 µM 7.1% | [6]; at 1.2 µM -4% | [6]; at 3.7 µM 0% | [6]; at 11.0 µM 3% | [6]; at 33.0 µM 21% | [6]; at 50.0 µM 33.4% | [7]; at 1.2 µM -5% | [7]; at 3.7 µM -4% | [7]; at 11.0 µM -2% | [7]; at 33.0 µM 3% | [7]; at 100.0 µM 36% | [8] 46.9% | [9]; at 1.2 µM -8% | [9]; at 3.7 µM -7% | [9]; at 11.0 µM -8% | [9]; at 33.0 µM -2% | [9]; at 100.0 µM 51% | [10] -31.9% | [11]; at 1.2 µM -1% | [11]; at 3.7 µM -2% | [11]; at 11.0 µM -4% | [11]; at 33.0 µM 6% | [11]; at 50.0 µM 53.7% | [12]; at 1.2 µM -4% | [12]; at 3.7 µM -3% | [12]; at 11.0 µM -2% | [12]; at 33.0 µM -1% | [13]; at 1.2 µM -4% | [13]; at 3.7 µM -3% | [13]; at 11.0 µM -1% | [13]; at 33.0 µM 5% | [14]; at 1.2 µM -3% | [14]; at 3.7 µM -4% | [14]; at 11.0 µM 1% | [14]; at 33.0 µM 15% | [15] 40.3% | [16]; at 1.2 µM -3% | [16]; at 3.7 µM -2% | [16]; at 11.0 µM 3% | [16]; at 33.0 µM 9%
